From PubChem BioAssay AID624310 (Broad Institute, 2012) come the findings set out here.

Calls of active or inactive are those of the source.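 The calls were made as follows: active = compound lowering absorbance whose fitted half-maximal concentration is at most twice its top valid dose; inconclusive = flat fit with 30 to 70% inhibition, or poor fit; inactive = the rest, including wrong-direction or flat responses.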

This test deals with Protein disulfide-isomerase (Homo sapiens) (UniProt P07237). The test is described as follows: inhibition of PDI-catalysed insulin clumping – biochemical, turbidity, absorbance, dry powder samples, confirmation (AID 624310).
Sequence of Protein disulfide-isomerase (Homo sapiens) (P07237 whole entry, looked up): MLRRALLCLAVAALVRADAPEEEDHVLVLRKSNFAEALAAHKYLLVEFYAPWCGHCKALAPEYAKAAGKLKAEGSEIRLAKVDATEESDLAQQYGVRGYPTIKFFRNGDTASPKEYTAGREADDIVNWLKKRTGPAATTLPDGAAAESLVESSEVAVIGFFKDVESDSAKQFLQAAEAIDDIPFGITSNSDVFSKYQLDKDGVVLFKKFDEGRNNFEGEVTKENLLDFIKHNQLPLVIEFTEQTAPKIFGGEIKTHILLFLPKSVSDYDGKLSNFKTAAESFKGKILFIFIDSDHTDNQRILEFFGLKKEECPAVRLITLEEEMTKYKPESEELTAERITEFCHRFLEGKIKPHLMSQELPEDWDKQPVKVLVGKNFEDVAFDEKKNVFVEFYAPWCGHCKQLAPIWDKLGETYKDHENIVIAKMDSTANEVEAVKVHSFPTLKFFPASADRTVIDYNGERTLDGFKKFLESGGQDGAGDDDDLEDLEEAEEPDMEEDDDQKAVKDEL

For the molecule `C[C@H]1CN([C@@H](C)CO)C(=O)c2cccc(NS(C)(=O)=O)c2O[C@H]1CN(C)Cc1ccc(Oc2ccccc2)cc1`, the result was inactive.
